Compound activity as filed in PubChem.
The list is not random: actives were taken first. Their share in the collection is about 3.7%.
tim10-1 inh: growth inhibitors of tim10-1 mutant yeast | S. cerevisiae tim10-1 ts strain growth, BacTiter-Glo, 24 h | inhibition, % at 20 µM | hit rate 2.2% among 330,000 | AID 463190;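 active = inhibition of at least 40%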;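 also: mutant grown at 25 °C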
tim23-1 inh: inhibits growth of tim23-1 mutant yeast | inhibition, % at 20 µM | hit rate 1.3% among 330,000 | S. cerevisiae tim23-1 growth, BacTiter-Glo luminescence, 24 h;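 active = growth inhibition of the mutant yeast at or above 50%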;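 also: temperature-sensitive mutant grown at 25 °C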
PfHsp90 set2: growth inhibition of yeast expressing Plasmodium Hsp90; S. cerevisiae expressing PfHsp90, BacTiter-Glo ATP, 48 h; yeast lacking PDR1 and PDR3 efflux regulators; inhibition, % at 9.4 µM; hit rate 0.32% among 310,000; AID 504621;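 active = every replicate shows inhibition above about 80%, whatever the replicate mean, limit read from the data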
V-ATPase pH: regulators of yeast V-ATPase proton transport | S. cerevisiae, pHLuorin cytosolic pH fluorescence | response, % at 10 µM | hit rate 0.37% among 350,000 | AID 504577; in the data active = response mostly above about 7.3%, no sharp cut-off; inactive = mostly below about 5.4%; also: actives read high
TIM10 inh: TIM10 yeast growth inhibition; inhibition, % at 10 µM; hit rate 1.4% among 330,000; AID 463195; S. cerevisiae TIM10 strain growth, BacTiter-Glo luminescence, 24 h;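 active = inhibition of 40% or more at the single tested concentration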;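 also: wild-type TIM10 isogenic control strain grown at permissive 25 °C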
tim10-1 confirm: confirmation of tim10-1 mutant yeast growth inhibitors | shares compounds with tim10-1 inh | S. cerevisiae tim10-1 ts strain growth, BacTiter-Glo, 24 h | inhibition, % at 20 µM | hit rate 56% among 7,400 | AID 463213;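 active = inhibition of yeast growth at or above a set limit in either of two repeat tests at 20 µM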;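 also: tim10-1 mutant grown at permissive 25 °C to find synthetic lethal compounds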
Hits are given with their value; . = inactive; / = no result shown.

SMILES	tim10-1 inh	tim23-1 inh	PfHsp90 set2	V-ATPase pH	TIM10 inh	tim10-1 confirm
CCN1Cc2ccccc2-c2ccccc2S1(=O)=O	.	.	.	.	.	/
Cc1[nH]n(-c2ccc([N+](=O)[O-])cc2)c(=O)c1C=NCC1CCCO1 (stereo unspecified)	.	.	.	.	.	/
COC(=O)N=Nc1c(O)n(Cc2ccccc2)c2ccccc12	.	.	.	.	.	/
COc1ccc(/C=C(\C#N)C(=O)N2COCC2(C)C)cc1	46.6	.	.	.	.	31.3
O=C(CN1C(=O)NC2(CCCCCC2)C1=O)N1CCN(c2ccccc2)CC1	.	.	.	.	.	/
CCC(C)Nc1nc(N)c([N+](=O)[O-])c(Nc2cc(OC)ccc2OC)n1 (stereo unspecified)	40	.	.	.	.	.
N#Cc1c(N)nc(SCC(=O)C23CC4CC(CC(C4)C2)C3)c(C#N)c1-c1ccc(Cl)cc1	45	.	.	.	.	43
Cc1ccc(S(=O)(=O)c2ncccc2[N+](=O)[O-])cc1	.	.	.	.	.	/
CCN(C(=O)c1cccc(S(=O)(=O)N(C)C)c1)C12CC3CC(CC(C3)C1)C2	41	.	.	.	.	.
O=C(Nc1ncc2c(n1)CC(c1cccc(Cl)c1)CC2=O)c1ccco1 (stereo unspecified)	41	.	.	.	.	32
O=C(NCC1CC1)c1ccccc1Cl	.	.	.	.	.	/
Cc1cc(=O)n2c3c(sc2n1)C(=O)N(Cc1ccccc1)C3=O	40	.	/	/	.	34
N/C(=N\OC(=O)c1cccc(Cn2cc(C(F)(F)F)ccc2=O)c1)c1ccccc1	44	.	.	.	.	52
CCSC1(SCC)N=C(N)C2(C#N)C(c3ccc(OC)c(OC)c3OC)C12C#N (stereo unspecified)	61	.	.	.	.	62
COc1cccc(COC(=O)C2CCN(S(=O)(=O)c3ccc(C)cc3C)CC2)c1OC	.	.	.	.	.	/
CC(=O)Nc1ccc(Oc2nc(-c3ccccn3)nc3ccccc23)cc1	.	.	.	.	.	/
O=C(O)c1cccc(Nc2nc(-c3cc4ccccc4oc3=O)cs2)c1	.	.	.	.	.	/
O=C(Nc1ccc2c(c1)OCO2)c1nn(-c2ccccc2)c(=O)c2ccccc12	44	.	.	.	.	.
CC(C)(C)C(=O)Nc1ccccc1C(=O)Nc1cc(Cl)ccc1Cl	43	.	.	.	.	36
CC(C)c1cc(C(=O)N2CCCC(Nc3ccc(F)cc3)C2)n[nH]1 (stereo unspecified)	.	.	.	.	.	/
CCN(C[C@H]1N[C@@](C)(C(=O)OC)[C@H]2C(=O)N(C)C(=O)[C@@H]12)C(=O)Nc1ccccc1	.	.	.	.	.	/
CCCOc1ccc(C(=O)NNC(=S)NC(=O)c2ccccc2)cc1	.	.	.	.	.	/
O=c1[nH][nH]c(-c2ccccc2O)c1C(C[N+](=O)[O-])c1ccccc1 (stereo unspecified)	45	.	.	.	.	.
COc1ccc(/C=C/c2nc3ccccc3n2Cc2ccccc2OC)cc1	.	.	.	.	.	/
O=C(NCC1CCCN(Cc2ccccc2F)C1)c1cccc(C(F)(F)F)c1 (stereo unspecified)	.	.	.	.	.	/
SMILES	tim10-1 inh	tim23-1 inh	PfHsp90 set2	V-ATPase pH	TIM10 inh	tim10-1 confirm
O=S(=O)(Nc1nc2ccccc2nc1N1CCc2ccccc2C1)c1ccc(Cl)cc1	.	.	.	.	.	/
CCCOc1ccc(C(=O)NNC(=S)NC(=O)c2cccs2)cc1	47.9	.	.	.	.	.
COc1ccccc1CN(C)C(=O)c1cccc(S(=O)(=O)N2CCc3ccccc3C2)c1	.	.	/	.	.	/
COc1ccc(N2CCN(C(=O)CSc3nnc(-c4cc5ccccc5cc4O)n3C)CC2)cc1	45	.	.	.	.	.
Cc1cccnc1Nc1nc(-c2ccc(F)cc2)cs1	.	.	.	.	.	/
CCn1c(-c2csc3c2CCC(C)C3)n[nH]c1=S (stereo unspecified)	48	.	.	.	.	.
O=C(COc1ccc(F)cc1)N1CCC(Cc2ccccc2)CC1	.	.	.	.	.	/
COc1ccc(/C=C(\C#N)C(=O)OCC(=O)NCc2ccccc2OC)cc1	.	.	.	.	.	/
C[C@@H]1CN([C@H](C)CO)C(=O)CCCn2cc(nn2)CO[C@H]1CN(C)S(=O)(=O)c1cccc(F)c1	/	/	/	.	/	/
Cc1nc(N)sc1-c1csc(Nc2ccc(Cl)cn2)n1	57	.	.	.	.	38
COc1ccccc1N1CCN(CC(=O)Nc2ccc(Cl)c(C(F)(F)F)c2)CC1	42	.	.	.	.	29
CCCc1[nH]c2ccc(C#N)cc2c1CCC	52.7	.	.	.	.	33.2
O=C(CCC(=O)Nc1cccc([N+](=O)[O-])c1)N/N=C/c1cccs1	.	.	.	.	.	/
CC1(C)CC(=O)/C(=C(\O)c2ccccc2)C(=NCCc2ccccc2)C1	45	.	.	.	.	.
CN1CCN(C(c2ccccc2)c2ccc(Cl)cc2)CC1 (stereo unspecified)	.	.	.	.	.	/
CCNC(=S)NNC(=O)c1cc(-c2cc(C)ccc2C)nc2ccccc12	45.0	.	.	.	.	41.2
CC(/C=N/n1c(-c2cc(C)[nH]n2)n[nH]c1=S)=C\c1ccccc1	.	.	.	.	.	/
CCCNC(=O)C12CCC(C)(c3nc4cc(C)c(C)cc4nc31)C2(C)C (stereo unspecified)	42	.	.	.	.	.
CCN(CC)CCCNC(=O)c1cc(-c2ccccc2)c(N2CCCCC2)s1	.	.	.	.	.	/
Cc1ccc(-n2[nH]c(C)c(/C=N/Nc3ccc([N+](=O)[O-])cc3[N+](=O)[O-])c2=O)cc1	49	.	.	.	.	35
CCN(CC)C(=O)c1c(-c2ccccc2)oc2ccc(OC)cc12	41	.	.	.	.	.
O=C(c1ccc2c(c1)OCCO2)N1CCN(c2ncc(C(F)(F)F)cc2Cl)CC1	48	.	.	.	.	34
Cc1ccc2c(c1)-c1c(ssc1=S)C(C)(C)N2C(=O)CSC1=NCCS1	43	.	.	.	.	38
COC(=O)C(=Cc1ccccc1[N+](=O)[O-])C(=O)OC	43.5	.	.	.	.	.
Cc1nn(CC2CC2)c(=O)n1-c1ccccc1	.	.	/	.	.	/
SMILES	tim10-1 inh	tim23-1 inh	PfHsp90 set2	V-ATPase pH	TIM10 inh	tim10-1 confirm
CCOc1cccc(/C=N/NC(=S)Nc2cc(S(=O)(=O)N3CCOCC3)ccc2N2CCOCC2)c1O	44	.	.	.	.	.
COC(=O)c1ccccc1NC(=S)NC(=O)C1CCCCC1	41	.	.	.	.	34
CCc1nc2ccc(C(=O)NCCc3ccc(OC)c(OC)c3)cc2nc1CC	.	.	.	.	.	/
CCn1c(CNC(=O)c2ccccc2F)cc2cc(C)ccc21	.	.	.	.	.	/
CCc1ccc(OCC(=O)NNC(=O)c2cc(S(=O)(=O)N(C)C)ccc2N2CCCC2)cc1	.	.	.	.	.	/
C/C=C/c1ccc(OCC(=O)O)c(OC)c1	.	.	.	.	.	/
COc1ccc(N(C)C(=O)Cc2c(C(=O)O)n(C)c3ccccc23)c(OC)c1	.	.	.	.	.	/
COCC(=O)/C=C1\Sc2ccccc2N1C	.	.	.	.	.	/
CCC(Oc1ccccc1)C(=O)OCC(=O)N(CC)c1c(N)n(Cc2ccccc2)c(=O)[nH]c1=O (stereo unspecified)	.	.	/	.	.	/
COc1ccc(C(=O)Nc2ccc3c4c(cccc24)CC3)cc1	44	.	.	.	.	30
